Screening results: PubChem BioAssay, National Center for Advancing Translational Sciences (NCATS)
The list is not random: actives were taken first. Their share in the collection is about 19%.
IL-1B inflam inh = inhibitors of inflammasome signaling (IL-1 beta secretion); THP-1 LPS/ATP IL-1B secretion, AlphaLISA, 16 h; active compounds read low; activity change, % at 57.5 µM; 360,000 tested, 4.7% active; AID 743279; in the data active = activity change below about -50%; inconclusive = mostly about -30% to -49%; also: % is scaled to controls: 0 for no effect and ±100 for the full control effect
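THP-1 cells pretreated 1 hr with compounds (up to 57.5 uM final), then stimulated with LPS (250 ng/mL final) plus ATP (1.25 mM final); secreted IL-1B measured by AlphaLISA after 16 hr, decreased signal indicating inhibition.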
HepG2 viability = HepG2 cytotoxicity, counter-screen for TGF-b inhibitors | HepG2 CAGA-GFP viability, ATP luminescence, 18 h | Potency, µM (series often up to 46.1 µM), inactives show at the highest dose activity change, negative = cytotoxicity, actives largely listed as cytotoxic | 410,000 tested, 0.76% active; also: potency is read from the fitted curve at half-maximal effect
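HepG2 CAGA-GFP cells (1000/well, DMEM with 1% FBS) received compound, then TGF-beta at 500 pg/mL final, and were incubated 18 hours at 37 degrees C. Viability was read by CellTiter-Glo luminescence. Media-only wells were set as complete cell-killing and DMSO as no toxicity.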
TDP1 cell CPT = growth inhibition of DT40 Tdp1-/-;hTDP1 cells with camptothecin (screen for TDP1 inhibitors) | Potency, µM (titrated, usually from 46.2 µM), for inactives: top-dose activity change, negative = growth inhibition, actives largely listed as inhibitors | 420,000 tested, 12% active | chicken DT40 Tdp1-/-;hTDP1 cells + 20 nM CPT, ATP luminescence, 48 h; also: potency is read from the fitted curve at half-maximal effect; % is scaled to controls: 0 for no effect and ±100 for the full control effect; nearly all actives have a fitted effect of over 55% in size
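Cell growth measured by CellTiter-Glo luminescence after a minimum 48 h, 37 C compound exposure with 20 nM CPT in Tdp1-knockout DT40 cells stably expressing hTDP1, seeded 400/well; qHTS titration format.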
TGFb inhibitor = blocks TGF-b signaling | HepG2 CAGA-GFP TGF-b/SMAD3 reporter, GFP fluorescence, 18 h; TGF-beta stimulated, 500 pg/mL final | Potency, µM (highest dose often 46.1 µM), for inactives: top-dose activity, negative = inhibition, most hits filed as inhibitors | 410,000 tested, 1.2% active; also: potency is read from the fitted curve at half-maximal effect; % is scaled to controls: 0 for no effect and ±100 for the full control effect; nearly all actives have a fitted effect of over 65% in size
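Smad-responsive CAGA-GFP expression was quantified in HEPG2 cells exposed to compounds and 500 pg/mL final TGF-beta for 18 h at 37 degrees C; unstimulated wells defined full inhibition.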
TDP1 cell noCPT = qHTS for Inhibitors of human tyrosyl-DNA phosphodiesterase 1 (TDP1): qHTS in cells in absence of CPT | DT40 Tdp1-/- hTDP1 cells, no CPT, ATP luminescence, 48 h | Potency, µM (titrated, usually from 46.2 µM), for inactives: at the highest dose activity change, negative = growth inhibition, most hits filed as inhibitors | 420,000 tested, 15% active; also: potency is read from the fitted curve at half-maximal effect; % is scaled to controls: 0 for no effect and ±100 for the full control effect; nearly all actives have a fitted effect of over 55% in size
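Chicken DT40 Tdp1-/- cells complemented with human TDP1, screened without camptothecin (DMSO vehicle only), 400 cells/well. Compounds pin-transferred, cells incubated at 37 °C for at least 48 hr. Growth read as ATP-dependent luminescence (CellTiter-Glo, 30 min at RT).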
TDP1 block = blocks human tyrosyl-DNA phosphodiesterase 1; AID 485290; Potency, µM (highest dose often 130 µM), for the others: top-dose activity change, negative = inhibition, actives largely listed as inhibitors; 350,000 tested, 0.28% active; Q9NUW8; recombinant TDP1, AlphaScreen DNA substrate cleavage; also: potency is read from the fitted curve at half-maximal effect; % is scaled to controls: 0 for no effect and ±100 for the full control effect; nearly all actives have a fitted effect of over 40% in size
Target sequence (Q9NUW8 whole entry, looked up): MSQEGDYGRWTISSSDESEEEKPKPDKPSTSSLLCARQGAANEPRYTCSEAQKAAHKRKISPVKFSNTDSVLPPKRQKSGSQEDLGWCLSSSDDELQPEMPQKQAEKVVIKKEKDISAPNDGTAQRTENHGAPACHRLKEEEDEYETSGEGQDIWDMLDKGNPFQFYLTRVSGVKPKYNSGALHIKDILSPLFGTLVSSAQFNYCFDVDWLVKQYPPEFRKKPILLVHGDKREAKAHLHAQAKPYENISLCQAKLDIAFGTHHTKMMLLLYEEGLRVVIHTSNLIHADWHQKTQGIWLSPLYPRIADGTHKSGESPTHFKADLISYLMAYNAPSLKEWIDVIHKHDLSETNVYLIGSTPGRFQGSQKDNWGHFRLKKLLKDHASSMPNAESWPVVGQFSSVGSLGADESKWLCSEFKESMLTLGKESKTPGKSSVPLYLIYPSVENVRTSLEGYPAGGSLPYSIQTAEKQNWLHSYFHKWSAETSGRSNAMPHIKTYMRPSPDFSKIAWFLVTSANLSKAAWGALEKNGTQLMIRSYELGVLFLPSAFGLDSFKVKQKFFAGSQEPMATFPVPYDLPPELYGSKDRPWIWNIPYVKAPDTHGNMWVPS
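E. coli-derived human Tdp1, 1 nM final. Cpd preinc 15 min RT; substrate 15 nM final, 5 min RT; AS bead mix 10 ug/ml final, 10 min RT. Signal loss = tyrosine-FITC cleavage. No-enzyme wells = max signal.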
* hit, by the source's call; [ ] = dose if it differs, or a comment. Unless noted, calls follow the shape of the dose curve; as a rule, active = well fitted curve in the direction sought with a large enough effect; inconclusive = small, poorly fitted or top-dose-only effect, or another doubt; inactive = no such curve, though single readings can be large; an effect the other way counts as inactive or inconclusive.

Results for C=C(C)CNC(=S)N/N=C1\CCCCc2ccccc21 ?
IL-1B inflam inh: 26; HepG2 viability: 1%; TDP1 cell CPT: inconclusive; TGFb inhibitor: inconclusive; TDP1 cell noCPT: inconclusive; TDP1 block: -3%

What do the screens show for `COc1ccc(-c2cc(C(=O)OCC(=O)Nc3ccc4c(c3)OCO4)c3ccccc3n2)cc1`?
IL-1B inflam inh: -8; HepG2 viability: -17%; TDP1 cell CPT: inconclusive; TGFb inhibitor: 1%; TDP1 cell noCPT: 21µM*; TDP1 block: 3%

What do the screens show for `CCCCOc1ccc(CNC(=O)C2COc3ccc(OC)cc3C2)cc1` (stereo not given)?
HepG2 viability: -2%; TDP1 cell CPT: 6%; TGFb inhibitor: 1%; TDP1 cell noCPT: inconclusive; TDP1 block: 5%

Results for COc1ccccc1N1CCN(C(=O)c2ccc(S(=O)(=O)N3CCCC3)cc2)CC1 ?
IL-1B inflam inh: 4; HepG2 viability: -1%; TDP1 cell CPT: inconclusive; TGFb inhibitor: -5%; TDP1 cell noCPT: 16µM*; TDP1 block: 5%

How did CCc1ccccc1NC(=O)CN1CCN(C(=O)CNC(=O)c2ccc(-c3ccccc3)cc2)CC1 do in these assays?
IL-1B inflam inh: -3; HepG2 viability: -25%; TDP1 cell CPT: 4.6µM*; TGFb inhibitor: inconclusive; TDP1 cell noCPT: 7.3µM*; TDP1 block: 1%

Results for COc1cccc(C(C)(O)c2nc(-c3ccc(OC)c(OC)c3)cs2)c1 (stereo not given) ?
IL-1B inflam inh: -25; HepG2 viability: -16%; TDP1 cell CPT: inconclusive; TGFb inhibitor: 3%; TDP1 cell noCPT: inconclusive

Results for O=C(NC12CC3CC(CC(C3)C1)C2)c1cncc(Br)c1 ?
IL-1B inflam inh: 13; HepG2 viability: -3%; TDP1 cell CPT: -24%; TGFb inhibitor: 10%; TDP1 cell noCPT: inconclusive; TDP1 block: -4%

What do the screens show for `Cc1ccccc1NC(=O)Cc1nnc(SCC(=O)NC2CCCCC2)n1C`?
IL-1B inflam inh: 8; HepG2 viability: 11%; TDP1 cell CPT: -4%; TGFb inhibitor: 14%; TDP1 cell noCPT: inconclusive; TDP1 block: 0%

Results for CCCc1cc(-c2n[nH]c(C(=O)OCC)c2-c2cscn2)c(O)cc1O ?
IL-1B inflam inh: -12; HepG2 viability: -48%; TDP1 cell CPT: inconclusive; TGFb inhibitor: inconclusive; TDP1 cell noCPT: 15µM*; TDP1 block: 8%

What do the screens show for `CN(c1cccc(Cl)c1)S(=O)(=O)c1cccc(C(=O)Nc2ccc3c(c2)CCC3)c1`?
IL-1B inflam inh: 1; HepG2 viability: -6%; TDP1 cell CPT: 23µM*; TGFb inhibitor: -13%; TDP1 cell noCPT: 12µM*; TDP1 block: -1%

Results for C=CCn1c(C)cc(C(=O)COC(=O)[C@@H](NC(=O)c2ccccc2Cl)C(C)C)c1C ?
IL-1B inflam inh: 19; HepG2 viability: 10%; TDP1 cell CPT: inconclusive; TGFb inhibitor: -1%; TDP1 cell noCPT: inconclusive; TDP1 block: 1%

Results for CCCC[C@H]1CCCO[C@@](C(=O)NCc2cc(C)n(C)n2)(C(F)(F)F)C1 ?
HepG2 viability: -16%; TGFb inhibitor: inconclusive; TDP1 block: 9%

How did COc1ccc(CC(=O)Nc2ccc3c(c2)CCC3)cc1OC do in these assays?
IL-1B inflam inh: -21; HepG2 viability: -29%; TDP1 cell CPT: inconclusive; TGFb inhibitor: 0%; TDP1 cell noCPT: 9.2µM*; TDP1 block: 6%

How did CC(C)(C)n1nnnc1C(c1cc2ccccc2o1)N1CCN(C(=O)OCc2ccccc2)CC1 (stereo not given) do in these assays?
IL-1B inflam inh: -21; TDP1 cell CPT: inconclusive; TDP1 cell noCPT: 18µM*

What do the screens show for `COc1ccccc1NC(=O)N1c2ccccc2Sc2ccccc21`?
HepG2 viability: 4%; TDP1 cell CPT: 15µM*; TGFb inhibitor: inconclusive; TDP1 cell noCPT: 15µM*

What do the screens show for `Cc1[nH]n(-c2ccccc2)c(=O)c1N=Nc1nccs1`?
IL-1B inflam inh: 53; HepG2 viability: -27%; TDP1 cell CPT: 18µM*; TGFb inhibitor: inconclusive; TDP1 cell noCPT: 23µM*; TDP1 block: 8%

How did CC1=NOC(=O)/C1=C\c1ccc2c(c1)OCO2 do in these assays?
IL-1B inflam inh: -96*; HepG2 viability: -30%; TDP1 cell CPT: inconclusive; TGFb inhibitor: inconclusive; TDP1 cell noCPT: 15µM*; TDP1 block: -7%

Results for N#Cc1nc(Nc2cc(F)cc(F)c2)c2ncn(C3CCCC3)c2n1 ?
TDP1 block: 0%

Results for O=C(O)CCC(=O)N1N=C(c2ccccc2)CC1c1ccc2c(c1)OCO2 (stereo not given) ?
IL-1B inflam inh: 19; HepG2 viability: -20%; TDP1 cell CPT: -3%; TGFb inhibitor: -5%; TDP1 cell noCPT: 15%; TDP1 block: 6%

Results for CCN(CC)CCN(CC)c1ccc(/C=C/c2ccnc3ccccc23)cc1 ?
HepG2 viability: -78%; TDP1 cell CPT: -91%; TGFb inhibitor: inconclusive; TDP1 cell noCPT: 4.5µM*

Results for COC(=O)c1c(NC(=O)Cc2coc3cc(C)ccc23)sc2c1CCC2 ?
HepG2 viability: 4%; TDP1 cell CPT: -30%; TGFb inhibitor: 1%; TDP1 cell noCPT: 3.3µM*; TDP1 block: 1%

How did COc1cccc(CNc2ccc3c(c2)CCC3)c1 do in these assays?
IL-1B inflam inh: 17; HepG2 viability: -24%; TDP1 cell CPT: -11%; TGFb inhibitor: inconclusive; TDP1 cell noCPT: -14%; TDP1 block: 5%

What do the screens show for `CCCCN1C[C@H](Cc2ccccc2)[C@@H](CC(=O)Nc2ccc(OC)cc2)C1=O`?
IL-1B inflam inh: -22; HepG2 viability: -22%; TDP1 cell CPT: 0%; TGFb inhibitor: 2%; TDP1 cell noCPT: 2%
